Laboratory results from the supplement of paper PMC8975748.
Where a name gives a salt, the structure may show the parent alone. ± gives the standard deviation of the averaged measurements.

How the values were obtained:
[1] = system: Saccharomyces cerevisiae BY4741 SeMeCo community; assay: mean cell size (pixel area) (pixels); higher = larger cells; settings: 10 µM; 24 h; SM minimal medium
In short: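 For 24 h, 70 µl of yeast culture diluted to OD600 = 0.3 from an overnight preculture at OD600 = 1.0 was kept in SM medium in 384-well plates acoustically predosed with drug, final 10 µM. The strain was Saccharomyces cerevisiae BY4741 forming a fluorescent community of four plasmids, each complementing one auxotrophy and carrying a fluorescent marker. Automated confocal microscopy of paraformaldehyde-fixed cells, analysed in Harmony, provided mean cell pixel area per well, which was averaged over 3 replicates. Same SeMeCo high-content imaging drug screen: Selleck FDA-approved drugs at 10 µM, 24 h in SM medium, 384-well plates, 3 replicates.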

[2] = system: Saccharomyces cerevisiae BY4741 SeMeCo community; assay: z-score of prototroph abundance vs DMSO median; higher = larger share of this subpopulation than in DMSO controls; settings: 10 µM; 24 h; SM minimal medium; subpopulation (auxotrophy): Prototroph
In short: (§1)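 Cells of a Saccharomyces cerevisiae BY4741 community, carrying four plasmids that each restored one auxotrophy and encoded a distinct fluorescent protein, were pre-grown overnight to OD600 1.0 and diluted to 0.3. A 70 µl volume was added to 384-well plates acoustically predosed with library drugs (10 µM final) and grown 24 h in minimal SM medium. After paraformaldehyde fixation, automated confocal microscopy was used, with single-auxotroph fluorescent strains for thresholds and autofluorescence correction. The abundance of each subpopulation was scored as a z-score against the vehicle-well median.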

[3] = system: Saccharomyces cerevisiae BY4741 SeMeCo community; assay: z-score of subpopulation abundance vs DMSO median, subpopulation auxotrophic for M; higher = larger share of this subpopulation than in DMSO controls; settings: 10 µM; 24 h; SM minimal medium; subpopulation (auxotrophy): M
In short: as §1

[4] = system: Saccharomyces cerevisiae BY4741 SeMeCo community; assay: z-score of subpopulation abundance vs DMSO median, subpopulation auxotrophic for L; higher = larger share of this subpopulation than in DMSO controls; settings: 10 µM; 24 h; SM minimal medium; subpopulation (auxotrophy): L
In short: as §1

[5] = system: Saccharomyces cerevisiae BY4741 SeMeCo community; assay: z-score of subpopulation abundance vs DMSO median, subpopulation auxotrophic for U; higher = larger share of this subpopulation than in DMSO controls; settings: 10 µM; 24 h; SM minimal medium; subpopulation (auxotrophy): U
In short: as §1

[6] = system: Saccharomyces cerevisiae BY4741 SeMeCo community; assay: z-score of subpopulation abundance vs DMSO median, subpopulation auxotrophic for H; higher = larger share of this subpopulation than in DMSO controls; settings: 10 µM; 24 h; SM minimal medium; subpopulation (auxotrophy): H
In short: as §1

[7] = system: Saccharomyces cerevisiae BY4741 SeMeCo community; assay: z-score of subpopulation abundance vs DMSO median, subpopulation auxotrophic for LU; higher = larger share of this subpopulation than in DMSO controls; settings: 10 µM; 24 h; SM minimal medium; subpopulation (auxotrophy): LU
In short: as §1

[8] = system: Saccharomyces cerevisiae BY4741 SeMeCo community; assay: z-score of subpopulation abundance vs DMSO median, subpopulation auxotrophic for LM; higher = larger share of this subpopulation than in DMSO controls; settings: 10 µM; 24 h; SM minimal medium; subpopulation (auxotrophy): LM
In short: as §1

[9] = system: Saccharomyces cerevisiae BY4741 SeMeCo community; assay: z-score of subpopulation abundance vs DMSO median, subpopulation auxotrophic for HM; higher = larger share of this subpopulation than in DMSO controls; settings: 10 µM; 24 h; SM minimal medium; subpopulation (auxotrophy): HM
In short: as §1

[10] = system: Saccharomyces cerevisiae BY4741 SeMeCo community; assay: z-score of subpopulation abundance vs DMSO median, subpopulation auxotrophic for UM; higher = larger share of this subpopulation than in DMSO controls; settings: 10 µM; 24 h; SM minimal medium; subpopulation (auxotrophy): UM
In short: as §1

[11] = system: Saccharomyces cerevisiae BY4741 SeMeCo community; assay: z-score of subpopulation abundance vs DMSO median, subpopulation auxotrophic for HLU; higher = larger share of this subpopulation than in DMSO controls; settings: 10 µM; 24 h; SM minimal medium; subpopulation (auxotrophy): HLU
In short: as §1

[12] = system: Saccharomyces cerevisiae BY4741 SeMeCo community; assay: z-score of subpopulation abundance vs DMSO median, subpopulation auxotrophic for HLM; higher = larger share of this subpopulation than in DMSO controls; settings: 10 µM; 24 h; SM minimal medium; subpopulation (auxotrophy): HLM
In short: as §1

[13] = system: Saccharomyces cerevisiae BY4741 SeMeCo community; assay: z-score of subpopulation abundance vs DMSO median, subpopulation auxotrophic for HUM; higher = larger share of this subpopulation than in DMSO controls; settings: 10 µM; 24 h; SM minimal medium; subpopulation (auxotrophy): HUM
In short: as §1

[14] = system: Saccharomyces cerevisiae BY4741 SeMeCo community; assay: z-score of subpopulation abundance vs DMSO median, subpopulation auxotrophic for LUM; higher = larger share of this subpopulation than in DMSO controls; settings: 10 µM; 24 h; SM minimal medium; subpopulation (auxotrophy): LUM
In short: as §1

[15] = system: Saccharomyces cerevisiae BY4741 SeMeCo community; assay: z-score of subpopulation abundance vs DMSO median, subpopulation auxotrophic for HLUM; higher = larger share of this subpopulation than in DMSO controls; settings: 10 µM; 24 h; SM minimal medium; subpopulation (auxotrophy): HLUM
In short: as §1

[16] = system: Saccharomyces cerevisiae BY4741 SeMeCo community; assay: z-score of subpopulation abundance vs DMSO median, subpopulation auxotrophic for HL; higher = larger share of this subpopulation than in DMSO controls; settings: 10 µM; 24 h; SM minimal medium; subpopulation (auxotrophy): HL
In short: as §1

[17] = system: Saccharomyces cerevisiae BY4741 SeMeCo community; assay: z-score of subpopulation abundance vs DMSO median, subpopulation auxotrophic for HU; higher = larger share of this subpopulation than in DMSO controls; settings: 10 µM; 24 h; SM minimal medium; subpopulation (auxotrophy): HU
In short: as §1

Compound	mean cell size [1]	z-score of prototroph abundance [2]	z-score of subpopulation abundance [3]	z-score of subpopulation abundance [4]	z-score of subpopulation abundance [5]	z-score of subpopulation abundance [6]	z-score of subpopulation abundance [7]	z-score of subpopulation abundance [8]	z-score of subpopulation abundance [9]	z-score of subpopulation abundance [10]	z-score of subpopulation abundance [11]	z-score of subpopulation abundance [12]	z-score of subpopulation abundance [13]	z-score of subpopulation abundance [14]	z-score of subpopulation abundance [15]	z-score of subpopulation abundance [16]	z-score of subpopulation abundance [17]
COc1ccc(NS(=O)(=O)c2ccc(N)cc2)nn1 [Sulfamethoxypyridazine]	12.2 ± 0.35	0.98	-0.66	-0.07	0.12	-0.64	-0.73	-0.89	-0.15	0.13	-0.41	-1.06	-0.17	-0.72	-0.55		
CC1=C(C(=O)O)N2C(=O)[C@@H](NC(=O)[C@H](N)c3ccccc3)[C@H]2SC1 [Cephalexin]	12 ± 0.24	-0.14	1.37	0.02	-1.02	0.56	-0.21	0.35	1.28		-0.6	-0.53	0.41	-0.42	-0.42	0.67	
CCCCCCCCCCCCCCCCOP(=O)([O-])OCC[N+](C)(C)C [Miltefosine]	7.76 ± 0.26	-22.6	-7.93	-5.76	-5.15	-10.2	7.16	-4.09	0.26	31.2	0.88	15.6	142	20.4	161	3.75	
C[C@H]1COc2c(N3CCN(C)CC3)c(F)cc3c(=O)c(C(=O)O)cn1c23 [Levofloxacin hydrate]	12.5 ± 0.29	-1.38	0.54	1.32		0.26	1.73	1.34	0.64		0.84	0.07	0.55	1.66	0.84	0.74	0.77
Oc1c(Cl)cc(Cl)c(Cl)c1Cc1c(O)c(Cl)cc(Cl)c1Cl [Hexachlorophene]	12.08 ± 0.11	-5.27	0.14	-1.4	0.01	7.09	-0.56	1.88	9.29	5.02	1.13	8.62	14	2.37	7.77	3.85	
CCC[C@@H]1C[C@@H](C(=O)N[C@@H]([C@H]2O[C@H](SC)[C@H](O)[C@@H](O)[C@H]2O)[C@@H](C)O)N(C)C1 [Lincomycin HCl]	12.4 ± 0.14		0.32	-0.98	-0.24	-0.53	-0.63	-0.14	-0.17	0.19	-0.34	-0.77	0.3	-0.87	-0.36	-0.34	
COc1ccc2cc(C(=O)O)ccc2c1 [6-Methoxy-2-naphthoic acid]	13.4 ± 0.15	2.36	-2.65	0.27		2.01	-1.63	-1.51	0.22	-3.74	0.62	3.71	-1.83	-0.89	1.63	0.89	-0.63
CC1(C)CC[C@]2(C(=O)O)CC[C@]3(C)C(=CC[C@@H]4[C@@]5(C)CC[C@H](O)C(C)(C)[C@@H]5CC[C@]43C)[C@@H]2C1 [Oleanolic Acid]	12.4 ± 0.22	-0.29	0.25	-0.03	-0.6	-0.07	-0.16	0.88	1.05	0.1	0.15	0.33	0.93	0.78	0.12	0.59	
CC(C)NC(=N)NC(=N)Nc1ccc(Cl)cc1 [Proguanil]	12.3 ± 0.13	0	0.65	-1.12		-0.88	-0.48	0.02	0.11	0.61	-0.46	-0.27	-0.17	-0.3	-0.44	-0.81	-0.55
O=C(Cn1cnnn1)N[C@@H]1C(=O)N2C(C(=O)O)=C(CSc3nncs3)CS[C@H]12 [Ceftezole sodium]	12.31 ± 0.087	-0.69	0.01	-0.77		-0.94	0.2	0.18	-0.19		0.11	0.32	-0.02	0.36	0.82	0	
CC1=C[C@H]2C(=O)O[C@H]3C[C@@H](C/C=C(\C)C[C@@H](C)/C=C/C=C4\CO[C@H](/C1=N\O)[C@@]42O)O[C@@]1(CC[C@H](C)[C@@H](C)O1)C3.CC[C@H]1O[C@]2(CC[C@@H]1C)C[C@@H]1C[C@@H](C/C=C(\C)C[C@@H](C)/C=C/C=C3\CO[C@@H]4/C(=N\O)C(C)=C[C@@H](C(=O)O1)[C@]34O)O2 [Milbemycin Oxime]	12.36 ± 0.099	0.31	-1.4	0.14		2.17	-0.7	-0.44	0.15		-0.11	-0.22	0.03	-0.87	-0.41	1.42	
CNCc1cc(-c2ccccc2F)n(S(=O)(=O)c2cccnc2)c1 [Vonoprazan Fumarate (TAK-438)]	12.3 ± 0.26	0	0.45	-1.45	0.84		-0.72	-0.98	-0.52	-0.09	-0.64	-0.4	-0.68	-0.32	-0.37	-1.38	
c1ccc(C2CN3CCSC3=N2)cc1 (centres undefined) [Tetramisole HCl]	11.9 ± 0.12	0.24	-0.44	0.54		-0.14	-0.21	0.13	-0.54	0.02	0.35	-0.45	-0.09	0.46	0.92	0.08	0.01
